Results published in PubChem BioAssay AID602122 (National Center for Advancing Translational Sciences (NCATS), 2011).
Active and inactive are the calls of the source.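 The calls were made as follows: active = translocation seen by eye under the microscope after immunostaining of patient fibroblasts; inconclusive = translocation result judged unclear; inactive = no translocation seen.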

Molecular target: Lysosomal alpha-glucosidase (Homo sapiens) (UniProt P10253)
Assay: qHTS for Activators of Human alpha-Glucosidase as a Potential Chaperone Treatment of Pompe Disease: Fibroblast Translocation
Settings: Pompe patient fibroblasts, GAA immunostaining lysosomal translocation, 6 d
Excerpt: Alpha-glucosidase is responsible for hydrolysis of terminal, non-reducing 1,4-linked alpha-D-glucose residues with release of alpha-D-glucose. It is a lysosomal hydrolase that is required for the degradation of a small percentage (1-3%) of cellular glycogen in human. Deficiency of this enzyme results in glycogen-storage disease type II (GSDII), also referred to as Pompe disease, an autosomal recessive disorder. Structurally normal glycogen is accumulated in lysosomes and cytoplasm in affected patients, primarily in muscle tissues. Excessive glycogen storage within lysosomes may interrupt normal functioning of other organelles and leads to cellular injury. In turn, this leads to enlargement and dysfunction of the entire organ involved (eg, cardiomyopathy and muscle weakness). It has reported that the improper folding and trafficking of alpha-glucosidase resulting from the genetic mutations may account for a significant number of Pompe patients. […] We optimized this alpha-glucosidase assay in 1536-well plate format for identifying the novel small molecule inhibitors with the structures other than the sugar analogs in order to develop the new pharmacological chaperones. Validated hits were tested in this fibroblast translocation assay that measures fluorescence through immunostaining Pompe patient derived fibroblasts. NIH Chemical Genomics Center [NCGC] […]

| SMILES | outcome |
| --- | --- |
| CCCN1CNc2c(c(=O)[nH]c(=S)n2Cc2ccc(OC)c(OC)c2)C1 | active; yes |
